Laboratory results published in PubChem BioAssay (NCATS).
Inconclusive results are not listed. The source made the active and inactive calls. Unless noted, the call rests on the fitted dose curve.

Legend:
[1] = target: Cytochrome P450 1A2 (Homo sapiens) (UniProt P05177); test: p450-cyp1a2 (AID 410)
Summary of the method: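 20nM CYP1A2, 100uM Luciferin-ME (=Km), 100mM KPO4; cpd 10 min RT; +NADPH regen, 60 min RT; stop/detect 20 min; luminescence. Normalized to furafylline 57 uM = full inhibition.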

[2] = target: Glucocorticoid receptor (Homo sapiens) (UniProt P04150); test: GR-GFP Redistribution (AID 450;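 active means compounds whose dose series gives a full or clear partial fitted curve of increased nuclear translocation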; further: potency means the concentration at half of the fitted maximal effect)
Chain of Glucocorticoid receptor (Homo sapiens) (P04150 whole entry, looked up, the tested form may be a part): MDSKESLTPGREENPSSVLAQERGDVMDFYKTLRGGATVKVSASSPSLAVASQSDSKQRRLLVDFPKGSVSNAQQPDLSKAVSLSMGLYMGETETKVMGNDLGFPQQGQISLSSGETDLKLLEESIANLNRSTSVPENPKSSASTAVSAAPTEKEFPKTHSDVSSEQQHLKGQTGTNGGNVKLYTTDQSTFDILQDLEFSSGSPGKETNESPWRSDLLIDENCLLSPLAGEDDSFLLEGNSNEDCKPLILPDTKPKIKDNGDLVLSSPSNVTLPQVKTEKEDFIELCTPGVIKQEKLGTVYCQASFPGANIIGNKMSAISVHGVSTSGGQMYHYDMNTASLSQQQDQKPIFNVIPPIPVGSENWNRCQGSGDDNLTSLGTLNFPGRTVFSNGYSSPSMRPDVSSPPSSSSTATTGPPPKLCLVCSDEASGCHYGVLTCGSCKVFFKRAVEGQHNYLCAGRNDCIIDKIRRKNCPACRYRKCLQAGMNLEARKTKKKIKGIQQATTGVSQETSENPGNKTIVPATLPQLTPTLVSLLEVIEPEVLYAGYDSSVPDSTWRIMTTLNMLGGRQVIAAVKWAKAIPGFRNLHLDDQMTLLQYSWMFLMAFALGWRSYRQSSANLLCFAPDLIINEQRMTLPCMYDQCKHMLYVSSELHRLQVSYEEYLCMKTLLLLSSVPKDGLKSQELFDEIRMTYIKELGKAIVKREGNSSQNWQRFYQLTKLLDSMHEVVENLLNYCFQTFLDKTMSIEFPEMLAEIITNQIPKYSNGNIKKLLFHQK

[3] = target: Glucocorticoid receptor (Homo sapiens) (UniProt P04150); test: GR-EFC Redistribution (AID 451); conditions: CHO-K1 GR-EFC translocation, beta-gal luminescence, 2 h; further: potency means the concentration at half of the fitted maximal effect
Summary of the method: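 Translocation of GR-ED fusion to nuclear EA restores b-gal, read by luminescence after 1 h room-temperature detection. Engineered CHO-K1 biosensor cells, 1,000/well, exposed 2 h at 37 C to titrations up to 46 uM final.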

[4] = target: Mitogen-activated protein kinase 10 (Mus musculus) (UniProt Q61831); test: JNK3 AlphaScreen Assay (AID 530; active means well fitted curve in either direction with a large enough effect, not every such curve was filed as active;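 further: kinase came from lysate of stimulated human HepG2 cells; signal reports phosphorylation of biotinylated GST-cJun 1-79 at Ser73 with 10 µM ATP; series mostly up to about 57 µM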)
Summary of the method: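 Kinase buffer: 20 mM Tris-HCl pH 7.6, 10 mM MgCl2, 1 mM DTT, 0.1 mM Na3VO4, 0.01% Tween-20; ATP 10 uM. Substrate biotin-GST-cJun(1-79), enzyme from activated HepG2 lysates. Detection by Ser73 phospho-antibody AlphaScreen.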

[5] = target: 3',5'-cyclic-AMP phosphodiesterase 4B (Homo sapiens) (UniProt Q07343); test: qHTS Assay for Inhibitors of PDE-IV (AID 607; active means well fitted activation curve with a large enough effect in the main read-out, with a control signal flat, not every such curve was filed as active)
Chain of 3',5'-cyclic-AMP phosphodiesterase 4B (Homo sapiens) (Q07343 whole entry, looked up): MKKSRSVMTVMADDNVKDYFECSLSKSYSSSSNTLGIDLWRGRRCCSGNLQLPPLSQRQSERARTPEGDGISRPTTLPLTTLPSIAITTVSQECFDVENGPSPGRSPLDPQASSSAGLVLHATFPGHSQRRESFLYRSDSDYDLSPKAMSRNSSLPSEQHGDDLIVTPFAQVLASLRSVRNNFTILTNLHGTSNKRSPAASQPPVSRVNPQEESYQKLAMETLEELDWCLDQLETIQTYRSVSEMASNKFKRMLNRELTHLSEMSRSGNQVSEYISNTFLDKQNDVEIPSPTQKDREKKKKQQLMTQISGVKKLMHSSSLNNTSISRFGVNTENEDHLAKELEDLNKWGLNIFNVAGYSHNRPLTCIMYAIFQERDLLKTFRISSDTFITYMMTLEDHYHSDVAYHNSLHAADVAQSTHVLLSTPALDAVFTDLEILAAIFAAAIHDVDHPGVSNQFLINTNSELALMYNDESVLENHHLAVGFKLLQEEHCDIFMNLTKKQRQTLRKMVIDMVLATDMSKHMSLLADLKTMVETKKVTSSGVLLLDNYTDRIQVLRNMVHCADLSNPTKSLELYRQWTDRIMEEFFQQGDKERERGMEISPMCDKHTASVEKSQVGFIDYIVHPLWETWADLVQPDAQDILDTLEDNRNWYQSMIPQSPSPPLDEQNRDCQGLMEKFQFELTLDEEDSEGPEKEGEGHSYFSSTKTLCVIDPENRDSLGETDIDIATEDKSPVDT
Summary of the method: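 ACTOne HEK293 cells carry a modified cAMP-gated CNG channel and express endogenous PDE4; plated 1000 cells/well, compounds up to 22.9 uM final. Membrane-potential dye fluorescence (ex 535/em 590) was read; parental cells received 10 uM forskolin + 100 uM RO 20-1724.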

[6] = target: Cytochrome P450 2C9 (Homo sapiens) (UniProt P11712); test: qHTS Assay for Inhibitors and Substrates of Cytochrome P450 2C9 (AID 883; active means well fitted inhibition curve with a large enough effect; further: nearly all actives have a fitted effect of over 60% in size)
Chain of Cytochrome P450 2C9 (Homo sapiens) (P11712 whole entry, looked up): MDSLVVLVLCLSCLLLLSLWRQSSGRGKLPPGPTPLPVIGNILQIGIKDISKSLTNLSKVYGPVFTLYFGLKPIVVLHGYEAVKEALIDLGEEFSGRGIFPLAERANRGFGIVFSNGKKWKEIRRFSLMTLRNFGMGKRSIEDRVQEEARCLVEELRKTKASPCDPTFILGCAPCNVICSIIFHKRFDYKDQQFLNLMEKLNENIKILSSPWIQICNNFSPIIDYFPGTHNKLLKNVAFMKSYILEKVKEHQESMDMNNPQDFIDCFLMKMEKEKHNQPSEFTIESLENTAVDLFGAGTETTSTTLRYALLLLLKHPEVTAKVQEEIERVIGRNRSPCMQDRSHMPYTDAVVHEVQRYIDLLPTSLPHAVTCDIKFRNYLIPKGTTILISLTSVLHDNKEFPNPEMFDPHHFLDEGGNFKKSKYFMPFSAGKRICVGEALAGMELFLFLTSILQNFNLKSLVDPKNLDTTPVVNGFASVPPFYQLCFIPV
Summary of the method: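 Turnover of Luciferin-H (100uM, KM) by 10nM human CYP2C9 was measured over 60 min at 37C with NADPH regeneration; inhibitors and some substrates reduce luminescence. Data normalized to sulphaphenazole 57uM.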

[7] = target: Cytochrome P450 2C19 (Homo sapiens) (UniProt P33261); test: qHTS Assay for Inhibitors and Substrates of Cytochrome P450 2C19 (AID 899; active means well fitted inhibition curve with a large enough effect; further: nearly all actives have a fitted effect of over 60% in size)
Chain of Cytochrome P450 2C19 (Homo sapiens) (P33261 whole entry, looked up): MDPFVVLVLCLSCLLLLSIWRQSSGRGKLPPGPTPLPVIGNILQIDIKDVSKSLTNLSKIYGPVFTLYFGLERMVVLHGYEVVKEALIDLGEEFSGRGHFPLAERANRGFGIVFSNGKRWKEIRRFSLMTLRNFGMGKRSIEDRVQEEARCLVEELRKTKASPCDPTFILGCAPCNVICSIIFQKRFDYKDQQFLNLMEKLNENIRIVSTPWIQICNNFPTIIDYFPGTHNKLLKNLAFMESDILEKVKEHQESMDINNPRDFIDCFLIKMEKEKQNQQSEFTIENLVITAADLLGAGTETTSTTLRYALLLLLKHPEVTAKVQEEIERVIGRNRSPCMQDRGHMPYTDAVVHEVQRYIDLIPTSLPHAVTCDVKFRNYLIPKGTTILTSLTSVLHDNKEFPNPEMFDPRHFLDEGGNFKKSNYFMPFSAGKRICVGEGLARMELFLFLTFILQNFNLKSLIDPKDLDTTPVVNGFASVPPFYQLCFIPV
Summary of the method: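 Reactions contain 5nM enzyme, 10uM Luciferin-H EGE (KM) and 50mM KPO4; compound preincubates 10 min at 37C, NADPH regeneration starts turnover for 60 min. Luminescence after detection reagent gives activity.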

Measured: Potency

Chain of Cytochrome P450 1A2 (Homo sapiens) (P05177 whole entry, looked up): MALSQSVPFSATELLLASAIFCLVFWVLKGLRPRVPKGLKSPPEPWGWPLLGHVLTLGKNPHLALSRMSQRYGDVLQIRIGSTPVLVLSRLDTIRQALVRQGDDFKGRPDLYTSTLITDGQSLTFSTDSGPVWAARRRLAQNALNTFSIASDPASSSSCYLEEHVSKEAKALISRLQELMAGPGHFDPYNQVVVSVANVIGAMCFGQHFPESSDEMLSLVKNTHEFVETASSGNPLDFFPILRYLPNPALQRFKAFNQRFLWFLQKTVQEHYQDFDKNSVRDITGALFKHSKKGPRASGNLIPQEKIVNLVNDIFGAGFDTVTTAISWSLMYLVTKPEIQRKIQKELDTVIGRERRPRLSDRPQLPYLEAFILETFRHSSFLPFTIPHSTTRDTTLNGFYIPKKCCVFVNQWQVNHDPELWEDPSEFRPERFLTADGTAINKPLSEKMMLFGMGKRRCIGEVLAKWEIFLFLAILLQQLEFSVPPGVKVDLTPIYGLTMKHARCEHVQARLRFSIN

COc1ccc([C@@H]2CC(=O)c3c(O)cc(O[C@@H]4O[C@@H](CO[C@@H]5O[C@@H](C)[C@@H](O)[C@@H](O)[C@H]5O)[C@@H](O)[C@@H](O)[C@H]4O)cc3O2)cc1O
inactive: [1] | [2] > 46 µM | [3] > 46 µM | [4] | [5] | [6] | [7]
